Several values for one entry are separate records, joined by “and”; a condition that tells them apart may be missing. Equal values may be shown once. Records with an inconclusive call do not appear. Activity calls are given as the source filed them. Unless noted, calls follow the shape of the dose curve; as a rule, active = well fitted curve in the direction sought with a large enough effect; inconclusive = small, poorly fitted or top-dose-only effect, or another doubt; inactive = no such curve, though single readings can be large; an effect the other way counts as inactive or inconclusive.

A short description of assay [1]: High-throughput drug toxicity screening in the BPDCN cell line Cal-1 (AID 1224825; call rule not given here). The settings on record: Cal-1 BPDCN cell viability, qHTS; at 45.8 µM (top of the series). The procedure, abridged:
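Exponentially growing Cal-1 cells, 500 per well in phenol red-free RPMI with 10% FBS, were exposed to compounds for 48 h at 37 °C, 5% CO2. Viability was read by CellTiter-Glo luminescence and normalised to DMSO (100%) and 9.2 uM bortezomib (0%).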

A short description of assay [2]: qHTS assay for measurement of the activity of small molecule inhibitors on Zika virus induced Caspase-3 activity in human iPSC derived neural progenitor cells (hNPCs) (AID 1224857). Also: nearly all actives have a fitted effect of over 65% in size. Also: potency is read from the fitted curve at half-maximal effect. Put shortly:
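Percent inhibition of virus-induced caspase-3/7 luminescence (Caspase-Glo), scaled between uninfected cells and Zika-infected cells. hNPCs received compound 1 hr before ZIKV at 2 FFU/cell, with 6 hours infection at 37 C.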
On the technique in general: In qHTS, concentration-response curves come from the screen itself.

Assay [3] in a line: qHTS assay for measurement of the activity of small molecule inhibitors on Zika virus induced Caspase-3 activity in human astrocytoma cells (AID 1224859). Also: potency is read from the fitted curve at half-maximal effect. The procedure, abridged:
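Luminescent caspase-3/7 read-out (30 min reagent, room temperature) in human SNB-19 cells infected 6 h with ZIKV (2 FFU/cell) after 1 h compound pre-incubation; Data were normalised to uninfected and infected wells.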

The nature of assay [4]: qHTS Screen of the MIPE 4.0 Collection Against Ewings Sarcoma (EW8) (AID 1259255). Also: nearly all actives have a fitted effect of over 35% in size. Also: potency is read from the fitted curve at half-maximal effect.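 As to viability: 100% = DMSO-treated cells and 0% = medium-only wells without cells.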 The procedure, abridged: (§1)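 Here, cells in 5% FBS RPMI were exposed for two days (48 h) to compound dilutions added four hours after plating. ATP-based CellTiter-Glo luminescence measured viability, normalized to vehicle and no-cell blanks.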
Assay [5] is described as follows: qHTS Screen of the MIPE 4.0 Collection Against Ewings Sarcoma (TC32) (AID 1259256). Also: nearly all actives have a fitted effect of over 45% in size. Also: potency is read from the fitted curve at half-maximal effect. Put shortly: as §1
A short description of assay [6]: P-glycoprotein substrates identified in KB-8-5-11 adenocarcinoma cell line, qHTS therapeutic library screen (AID 1346987). Also: nearly all actives have a fitted effect of over 65% in size. Also: potency is read from the fitted curve at half-maximal effect. The procedure, abridged:
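Steps: plate 500 KB-8-5-11 cells/well in DMEM + 10% FCS (colchicine removed); pin compounds in dose-response; incubate 72 h, 37 degree C, 5% CO2; add CellTiter-Glo, 5 min; read luminescence.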

Assay [7] can be described thus: NS1 protein of Zika virus - qHTS assay to identify small molecule inhibitors in human HEK 293 cells (AID 1347053). Also: nearly all actives have a fitted effect of over 55% in size. Also: potency is read from the fitted curve at half-maximal effect. Put shortly: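 HEK 293; 20 h pre-culture, 37 C/5% CO2; cpd 1 h pre-infection; ZIKV MR766, MOI = 0.5, 24 h, 37 C; TR-FRET NS1 readout (two anti-NS1 Abs); norm. to no-virus vs infected.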
Assay [8] can be described thus: qHTS Screen of the MIPE 4.0 Collection Against Ewings Sarcoma (TC71) (AID 1259253). Also: nearly all actives have a fitted effect of over 40% in size. Also: potency is read from the fitted curve at half-maximal effect. Put shortly:
as §1

The target of assay [9] is Atrial natriuretic peptide receptor 1 (Homo sapiens) (UniProt P16066). Nature of the assay: Natriuretic polypeptide receptor (hNpr1) antagonism - Pilot screen (AID 1347049; calls by dose curve;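 also: agonist-evoked cGMP luminescence read 20 min after hNppA addition; % is scaled to controls: 0 for no effect and ±100 for the full control effect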). Put shortly:
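HEK293 cells co-expressing hNpr1 and the GloSensor pGS-40F cGMP luciferase sensor were preloaded with 2% GloSensor reagent for 2 h. Compounds were added for 30 min at room temperature, then cells were stimulated with 0.1 nM hNppA for 20 min before luminescence readout.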

The target of assay [10] is Atrial natriuretic peptide receptor 2 (Homo sapiens) (UniProt P20594). Nature of the assay: Natriuretic polypeptide receptor (hNpr2) antagonism - Pilot subtype selectivity assay (AID 1347050; calls by dose curve; also: % is scaled to controls: 0 for no effect and ±100 for the full control effect). Put shortly:
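cGMP-sensor HEK293/hNpr2 cells; 2% GloSensor reagent 2 h RT; compounds 30 min; baseline luminescence read; 1 nM hNppC agonist 20 min RT; final luminescence read by CCD camera. Antagonism = reduced post-agonist signal.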

Assay [11] in a line: P-glycoprotein substrates identified in KB-3-1 adenocarcinoma cell line, qHTS therapeutic library screen (AID 1346986). Also: nearly all actives have a fitted effect of over 60% in size. The procedure, abridged: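 Resistance attributable to P-gp was assessed by comparing AC50 in KB-8-5-11 with parental KB-3-1 and by tariquidar reversal. Cells were exposed 72 h and viability read by CellTiter-Glo.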
Assay [12] can be described thus: qHTS Screen of the MIPE 4.0 Collection Against Ewings Sarcoma (RDES) (AID 1259252). Also: nearly all actives have a fitted effect of over 35% in size. Also: potency is read from the fitted curve at half-maximal effect. Put shortly: as §1
Assay [13] can be described thus: Natriuretic polypeptide receptor (hNpr1) antagonism - Pilot counterscreen GloSensor control cell line (AID 1347045; calls by dose curve; also: % is scaled to controls: 0 for no effect and ±100 for the full control effect). The procedure, abridged: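 Luminescence was read before and 20 min after adding 50 uM SNP, which stimulates soluble guanylyl cyclase. The HEK293 cells expressing the GloSensor cGMP sensor had been preloaded with 2% reagent for 2 h and treated with compound.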
A general note: The purpose of a counterscreen is to sort out artefacts and off-target activity.

Assay [14] can be described thus: qHTS assay to identify small molecule inhibitors of chordoma cells - UCH-1 (AID 1259355). Also: % is scaled to controls: 0 for no effect and ±100 for the full control effect; nearly all actives have a fitted effect of over 55% in size. Put shortly:
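Luminescent ATP read-out (CellTiter-Glo, 30min at room temperature) measured viability of UCH-1 cells exposed for 48hr to test drugs at 15 concentrations, co-dosed with a five-agent combination of auranofin, camptothecin, doxorubicin, rubitecan and topotecan.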

Sequence of Atrial natriuretic peptide receptor 1 (Homo sapiens) (P16066 whole entry, looked up): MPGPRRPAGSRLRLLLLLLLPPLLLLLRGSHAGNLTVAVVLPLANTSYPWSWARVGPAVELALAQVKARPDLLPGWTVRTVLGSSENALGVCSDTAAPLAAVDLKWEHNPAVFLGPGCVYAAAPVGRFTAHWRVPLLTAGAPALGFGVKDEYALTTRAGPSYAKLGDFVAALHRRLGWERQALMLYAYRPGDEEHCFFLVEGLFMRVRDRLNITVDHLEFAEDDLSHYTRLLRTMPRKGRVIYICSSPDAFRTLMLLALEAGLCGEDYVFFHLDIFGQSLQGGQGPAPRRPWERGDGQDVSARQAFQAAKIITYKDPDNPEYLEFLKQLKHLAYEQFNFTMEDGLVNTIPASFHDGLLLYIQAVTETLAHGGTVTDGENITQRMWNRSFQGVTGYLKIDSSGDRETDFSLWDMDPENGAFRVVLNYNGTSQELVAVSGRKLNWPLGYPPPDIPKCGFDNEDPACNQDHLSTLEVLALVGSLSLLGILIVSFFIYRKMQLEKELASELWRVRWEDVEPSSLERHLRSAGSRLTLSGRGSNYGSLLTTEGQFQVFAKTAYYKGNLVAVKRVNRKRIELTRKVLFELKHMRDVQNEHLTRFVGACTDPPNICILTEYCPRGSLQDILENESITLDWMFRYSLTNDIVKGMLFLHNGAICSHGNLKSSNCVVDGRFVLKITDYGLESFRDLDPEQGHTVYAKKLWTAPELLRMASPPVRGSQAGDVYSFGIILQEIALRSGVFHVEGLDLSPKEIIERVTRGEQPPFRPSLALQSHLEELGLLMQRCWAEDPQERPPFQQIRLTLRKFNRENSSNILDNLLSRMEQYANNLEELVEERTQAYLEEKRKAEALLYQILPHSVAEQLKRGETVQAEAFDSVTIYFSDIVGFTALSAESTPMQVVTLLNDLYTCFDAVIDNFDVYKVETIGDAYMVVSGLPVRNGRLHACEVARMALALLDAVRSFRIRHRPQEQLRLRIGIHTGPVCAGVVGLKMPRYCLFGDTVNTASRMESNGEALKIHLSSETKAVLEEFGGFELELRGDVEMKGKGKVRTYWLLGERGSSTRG
Sequence of Atrial natriuretic peptide receptor 2 (Homo sapiens) (P20594 whole entry, looked up): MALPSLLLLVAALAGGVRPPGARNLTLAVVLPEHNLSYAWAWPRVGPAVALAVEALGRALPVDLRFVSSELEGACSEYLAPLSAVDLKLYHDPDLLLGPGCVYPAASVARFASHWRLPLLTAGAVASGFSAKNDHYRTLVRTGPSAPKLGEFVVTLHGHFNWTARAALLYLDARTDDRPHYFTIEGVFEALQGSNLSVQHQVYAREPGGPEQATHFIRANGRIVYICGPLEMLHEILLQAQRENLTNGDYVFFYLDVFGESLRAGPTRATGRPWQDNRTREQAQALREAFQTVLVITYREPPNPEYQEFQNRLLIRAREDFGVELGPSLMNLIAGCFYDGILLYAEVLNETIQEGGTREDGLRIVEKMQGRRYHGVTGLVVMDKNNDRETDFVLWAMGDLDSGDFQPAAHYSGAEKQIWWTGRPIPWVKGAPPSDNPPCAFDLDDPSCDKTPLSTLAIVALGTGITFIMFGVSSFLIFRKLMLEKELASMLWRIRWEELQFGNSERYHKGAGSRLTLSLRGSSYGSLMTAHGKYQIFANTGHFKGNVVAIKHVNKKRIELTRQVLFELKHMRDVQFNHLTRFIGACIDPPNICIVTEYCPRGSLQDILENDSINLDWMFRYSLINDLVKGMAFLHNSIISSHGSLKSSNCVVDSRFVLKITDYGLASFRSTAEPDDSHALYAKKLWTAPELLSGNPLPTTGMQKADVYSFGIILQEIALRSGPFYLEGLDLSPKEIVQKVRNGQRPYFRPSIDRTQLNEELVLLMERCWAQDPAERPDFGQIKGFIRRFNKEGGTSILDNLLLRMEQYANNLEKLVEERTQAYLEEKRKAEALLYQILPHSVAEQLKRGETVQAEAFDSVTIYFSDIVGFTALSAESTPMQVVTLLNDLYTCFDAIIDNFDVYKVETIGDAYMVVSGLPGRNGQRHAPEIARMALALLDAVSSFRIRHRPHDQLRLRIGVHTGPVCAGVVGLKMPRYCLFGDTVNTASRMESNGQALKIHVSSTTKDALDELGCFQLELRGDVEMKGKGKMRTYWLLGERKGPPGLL

`c1cc2c(cc1[C@H]1OC[C@H]3[C@H]1CO[C@H]3c1ccc3c(c1)OCO3)OCO2`: in [1], the viability (% of control) amounted to 91%. In addition, the Potency entry in assay [2], in [3], in [4], in [5], in [6] and in [7] was “inactive” in each case.
Take `C[C@]12COC(=O)C[C@@H]1CC[C@@H]1[C@H]2CC[C@@]2(C)[C@H]1CC[C@]2(C)O`: in assay [1], the viability (% of control) is 111%. Further, the Potency entry in assay [2], in assay [3], in [4], in assay [5], in assay [6] and in assay [7] was “inactive” in each case.
In the case of `CCOC(=O)Nc1ccc(NCc2ccc(F)cc2)cc1N`, in [1], the viability (% of control) turned out to be 105%. Besides, the Potency entry in assay [2], in [3], in assay [6] and in [7] was “inactive” in each case. In addition, the Potency was 29.6 µM (active) in assay [8] and 20.9 µM (active) in assay [5].
For `CCOC(=O)c1c(C(C#N)=CN)c2ccc(Cl)c(Cl)c2n1C`, the viability (% of control) in [1] stood at 94.3%. Moreover, the Potency result in [2], in assay [3], in [5], in assay [6] and in assay [7] was “inactive” each time.
Regarding `Cc1c(C(=O)c2cccc3ccccc23)c2cccc3c2n1[C@H](CN1CCOCC1)CO3`, the viability (% of control) in [1] is 40%. Besides, the Potency entry in assay [2], in [3], in [9] and in assay [10] was “inactive” each time. For the same compound, the Potency in assay [4] is 26.4 µM (active); in assay [5], 26.4 µM (active); in assay [6], 7.43 µM (active).
On to `CCc1c(C(=O)C(N)=O)c2c(OCC(=O)O)cccc2n1Cc1ccccc1`, for which, in assay [1], the viability (% of control) was determined as 115%. Besides, the Potency result in assay [2], in assay [3], in assay [11], in [6] and in [7] was “inactive” in each case.
Consider `C[C@](O)(COc1ccc(C#N)cc1)C(=O)Nc1ccc(C#N)c(C(F)(F)F)c1`, for which the viability (% of control) in assay [1] stood at 99.4%. Moreover, the Potency result in [2], in assay [3], in assay [12], in assay [5], in assay [6] and in assay [7] was “inactive” each time.
With `CC(C)[C@H]1C(=O)N[C@H](CO)Cc2c[nH]c3cccc(c23)N1C`, the viability (% of control) in [1] turned out to be 82.8%. For the same compound, the Potency in [2] was 23.5 µM (active); in [5] it was 0.166 µM (active). In addition, the Potency entry in [3], in assay [8], in assay [4], in [6] and in assay [7] was “inactive” throughout.
With `CC(C)(O)C=CC(=O)[C@](C)(O)[C@H]1[C@H](O)C[C@]2(C)[C@@H]3CC=C4[C@@H](C=C(O)C(=O)C4(C)C)[C@]3(C)C(=O)C[C@@]12C`, in assay [1], the viability (% of control) was 2.59%. The Potency entry in assay [2] and in assay [3] was “inactive” throughout. The Potency was 0.59 µM (active) in [12], 0.0418 µM (active) in assay [5] and 3.32 µM (active) in [7].
For the compound `CCN(CC)C(=O)c1ccc(C2=CC3(CCNCC3)Oc3cccc(O)c32)cc1`, in assay [1], the viability (% of control) came out at 79%. Further, the Potency entry in assay [2], in assay [3], in assay [12], in [6] and in assay [7] was “inactive” in each case.
On to `COC1=CC(C)=C[C@@H](C)[C@@H](O)[C@@H](C)CC(C)=CC=C[C@H](OC)[C@H]([C@@H](C)[C@@H](O)[C@H](C)[C@@]2(O)C[C@@H](O)[C@H](C)[C@@H](C(C)C)O2)OC1=O`, for which, in [1], the viability (% of control) is 18.4%. Further, the Potency entry in assay [2] and in assay [3] was “inactive” in each case. In addition, the Potency is 0.0059 µM (active) in [12], 0.0033 µM (active) in [5], 0.0148 µM (active) in assay [6] and 0.0012 µM (active) in assay [7].
On to `O=C1C=CC[C@@H]2[C@H]3CCCN4CCC[C@@H](CN12)[C@@H]34`, for which the viability (% of control) in assay [1] is 120%. For the same compound, the Potency was 4.69 µM (active) in [2], 3.32 µM (active) in [3] and 16.6 µM (active) in assay [5]. The Potency result in assay [6] and in assay [7] was “inactive” throughout.
For the compound `CN[C@@H]1Cc2cccc3[nH]c(=O)n(c23)C1`, in assay [1], the viability (% of control) is 119%. The Potency result in assay [2], in assay [3], in assay [12], in assay [5] and in [7] was “inactive” in each case.
For `NC1CC1c1ccccc1` (stereo not drawn), the viability (% of control) in assay [1] worked out at 95.2%. The Potency entry in assay [2], in [3], in assay [8], in assay [5], in assay [13] and in assay [9] was “inactive” throughout. For the same compound, the Potency result in [10] and in assay [7] was “inactive” throughout.
In the case of `CC1(N2CCC(n3c([C@@H]4CCCNC4)nc4ccccc43)CC2)CCCCCCC1`, the viability (% of control) in assay [1] amounted to 5.69%. In addition, the Potency entry in [2] and in [3] was “inactive” in each case. For the same compound, the Potency is 9.35 µM (active) in [5]; 23.5 µM (active) and 20.6 µM (active) in assay [6]; 20.9 µM (active) in assay [7].
For `CC(=O)N(C)c1cccc(-c2ccnc3c(C(=O)c4cccs4)cnn23)c1`, in assay [1], the viability (% of control) was 72.5%. Also, the Potency result in assay [2], in assay [3], in assay [11] and in [7] was “inactive” in each case.
Take `CCOC(=O)c1cncn1[C@H](C)c1ccccc1`: the viability (% of control) in assay [1] is 105%. In addition, the Potency entry in [2], in assay [3], in [8], in assay [4], in [5] and in assay [6] was “inactive” throughout. Moreover, the Potency result in assay [7] is “inactive”.
With `CN[C@@H](C)[C@H](O)c1ccccc1`, the Potency result in assay [2], in assay [3], in assay [14], in assay [6] and in assay [7] was “inactive” in each case.
Regarding `O=C1C(I)=CC(=C(c2cc(I)c(O)c(I)c2)c2ccccc2C(=O)O)C=C1I`, the Potency result in assay [2], in assay [3], in assay [14], in assay [6] and in assay [7] was “inactive” each time.
Turning to `CC(Cc1ccc(O)cc1)NCC(O)c1cc(O)cc(O)c1` (stereo not drawn), the Potency entry in assay [2], in assay [3], in assay [14], in assay [6], in assay [13] and in assay [9] was “inactive” throughout. Also, the Potency result in [10] and in assay [7] was “inactive” each time.
With `CC(=O)NCCc1c[nH]c2ccccc12`, the Potency result in assay [2], in assay [3], in assay [11], in assay [6], in [13] and in [9] was “inactive” each time. For the same compound, the Potency entry in assay [10] and in assay [7] was “inactive” each time.
Turning to `CCCCCCCCCCCCCCCC[N+](C)(C)C`, the Potency result in assay [2] and in assay [3] was “inactive” in each case.
Consider `CN1C2CCC1CC(OC(=O)c1cc(Cl)cc(Cl)c1)C2` (stereo not drawn), for which the Potency result in assay [2], in assay [3], in assay [14], in assay [13], in [9] and in [10] was “inactive” throughout. The Potency entry in [7] is “inactive”.
Take `COC(C)(C)CCCC(C)C/C=C/C(C)=C/C(=O)OC(C)C` (stereo not drawn): the Potency result in [2], in assay [3], in assay [14] and in assay [7] was “inactive” throughout.
Regarding `CC(C)NCC(O)c1ccc([N+](=O)[O-])cc1` (stereo not drawn), the Potency entry in [2], in assay [3], in [6] and in [7] was “inactive” each time.

Source of the values: PubChem BioAssay (NCATS).
